Test results from PubChem BioAssay AID1241 (SRMLSC, 2008).
Screen size: about 1,200 compounds; about 840 (70%) were called active. How the calls were made is not given here. The set was probably picked from earlier hits. Not all results are given here. Entries with a potency or affinity are not part of this list.

test: NF-kB promoter reporter activators, neuronal cells, dose response, cell-based, SH-SY5Y, luciferase (AID 1241); conditions: series mostly up to 30 µM; fold induction over control: at the top concentration

Fold induction over control, inactive:
CCN1CCCc2cc(CN(CCN3CCOCC3)C(=S)Nc3cccc(Cl)c3)ccc21 0.89
CCc1nc(Sc2nnnn2-c2ccccc2)c2c3c(sc2n1)CCCC3 6.97 [at 15 µM]
CCC/C=N/Nc1nc2ccccc2s1 8.91
CCCNC(=O)c1cc(-c2ccc(OC)cc2)on1 13
COc1ccc(C(=O)c2oc3ccc(OC)cc3c2N)cc1 9.59
O=c1cc(-c2ccc3c(c2)OCCO3)oc2ccc(Cl)cc12 10.2 [at 3.75 µM]
N/C(=N\OC(=O)COc1ccc(Cl)cc1Cl)c1ccncc1 7.15
COc1cccc(-c2nc3ccccc3s2)c1O 12.9 [at 15 µM]
Brc1ccc(-c2nc3ccccc3s2)s1 12.4
Cc1ccc(-c2cc(=O)c3cc(C)ccc3[nH]2)cc1 11 [at 15 µM]
Cc1ccc2[nH]c(-c3ccccc3)cc(=O)c2c1 12.2
Clc1ccc2nc3c4ccccc4cnn3c2c1 11.6 [at 15 µM]
C/C(N)=C(/C#N)C(=O)CSc1nnc(-c2ccccc2Br)o1 11.6 [at 7.5 µM]
CCOC(=O)/C(=C\c1ccc(OC(F)F)cc1)C1=Nn2c(nnc2-c2ccc(Cl)cc2)SC1 5.95 [at 7.5 µM]
CC(OC(=O)CCc1nc2ccccc2c(=O)[nH]1)C(=O)c1ccc(C(C)(C)C)cc1 (stereo unspecified) 2.93
CCCOC(=O)c1ccc(NC(=O)CC(C)(C)C)cc1 8.07
COc1ccc(-c2cc(-c3ccccc3)c(C#N)c(S(C)(=O)=O)n2)cc1 4.91 [at 15 µM]
CC1=CN2C(=N)/C(=C/c3ccco3)C(=O)N=C2S1 9.51
Cc1cc(NC2CCCCC2)n2c(n1)nc1ccccc12 1.3
Cc1cccc(-c2c(O)cc(=O)[nH]c2Cl)c1 0.97
CC(C)Oc1ccc2c(=O)c(-c3ccccc3)coc2c1 12.8
CCOc1cc(/C=C2/NC(=O)N(Cc3ccccc3F)C2=O)ccc1O 1.35
Cc1cc(C)nc(Sc2nc(C)nc3c2oc2ccccc23)n1 6.8
COC(=O)C1C(=O)/C(=C/N(C)C)C(=O)CC1(C)C (stereo unspecified) 1.08
Clc1ccc(-c2cc(CSc3ccccc3)on2)cc1 9.85
O=C(NCCN1CCOCC1)c1cc(-c2cccs2)on1 8.73
O=C1N/C(=C/c2ccc(N3CCOCC3)o2)C(=O)N1c1ccccc1 1.59
COc1ccc(/C=N/n2c(-c3cccs3)n[nH]c2=S)cc1 2.22
CCOc1ccc(C2=NNC(c3cccs3)=Nc3ccc(OC)cc32)cc1 0.8
COc1ccc(/C=N/NC(=O)COc2ccccc2-c2ccccc2)cc1 3
COc1ccc(/C=N/Nc2ccc([N+](=O)[O-])cc2S(=O)(=O)N2CCN(C)CC2)cc1 1.22
CNC(=S)N/N=C(\C)c1ccc(N2CCOCC2)cc1 1.55
COC(=O)N/N=C(/c1ccccc1)C1CCCCC1 1.01
O=c1c2c(nc3cc(-c4cccc(Cl)c4)[nH]n13)CCC2 11.5
O=C(Nc1ccc2ccccc2c1)c1cnccn1 10.2
c1ccc(Nc2nc3ccccc3o2)cc1 12.6
NC(N)=N/N=C/c1ccc(OCc2ccc(Cl)cc2)cc1 5.51 [at 7.5 µM]
Cn1cccc1/C=C1\Cc2ccccc2C1=O 10.4
COc1ccc(C(=O)/C=C/c2cccs2)c(OC(=O)c2cccc([N+](=O)[O-])c2)c1 11.9
COc1ccc(/C=C\c2nc(=O)c3ccccc3o2)cc1 15.8 [at 7.5 µM]
Cc1nc(SCc2ccc(Cl)cc2)ncc1C(=O)O 1.29
CC(=O)Nc1cc2nn(-c3ccccc3)nc2cc1Cl 12.6 [at 7.5 µM]
CC(C)CC(=O)Nc1ccc2c(c1)oc1ccccc12 11.7
COc1ccc(-[n+]2c(C)cc(/C=C3\Sc4ccccc4N3C)cc2C)cc1 0.76
Cc1ccc(C2=NN3C(C2)c2ccccc2OC32C(=O)Nc3ccccc32)cc1 (stereo unspecified) 9.54
C=CCN=Cc1c(C)[nH]n(-c2ccccc2)c1=O 2.13
Cc1[nH]n(-c2ccccc2)c(=O)c1C=NC1CCCCC1 1.35
O=C(Nc1ccccc1O)c1ccc(Cl)cc1 6.47
CCOC(=O)c1noc(C)c1C(=O)Nc1nccs1 1.14
COc1cccc(NC(=S)N(CCN(C)C)Cc2cccs2)c1 1.01
O=C(c1ccco1)n1c(=S)nc2ccccn21 12.4
Cc1ccc(C(=O)CSc2nsc(C)c2C#N)cc1 8.66
Cc1cccc2nc(=S)n(C(=O)c3ccco3)n12 13
CCOC1CS(=O)(=O)CC1OCC (stereo unspecified) 1.16
O=C(c1ccccc1)c1ccccc1C(=O)N1CCCC1 1.09
Cc1cccc(/C(N)=N/OC(=O)c2cccs2)c1 9.94
COc1ccc(N=C2C(=Nc3ccc(OC)cc3)N(c3ccccc3)C(=S)N2C(=O)c2ccc(Cl)cc2)cc1 1.17
COc1ccc(N=c2sc3ccccc3n2C)cc1 9.89
COc1cc(C2C(S(=O)(=O)c3ccccc3)CON2C)ccc1OCc1ccc(F)cc1 (stereo unspecified) 1.13
O=C(Oc1ccccc1/C=C\C(=O)c1cc2ccccc2o1)c1ccccc1 13.7
Cn1c(SCc2ccc(C#N)cc2Cl)nc2ccccc21 8.91
c1ccc2nc3c(nc2c1)[nH]c1ccccc13 7.78
c1ccc(C2=Nc3ccccc3SC2c2nc3ccccc3[nH]2)cc1 (stereo unspecified) 4.04
COC(=O)c1ccc(COn2nnc3ccccc32)cc1 9.21
CCCOc1ccc2c3c(c(=O)oc2c1OCCC)CCC3 3.44
COc1ccccc1-c1cc(C(=O)N2CCCCC2)no1 8.4
O=C(NCCCN1CCOCC1)c1cc(-c2ccccc2)on1 8.39
O=C(Oc1ccc(-c2ccccc2)cc1)N1CCCCC1 2.54
O=C(NCCN1CCOCC1)c1cc(-c2ccccc2)on1 5.86
Cc1cccc(-c2cc3nc(C)cc(C)n3n2)c1 9.12
CNc1nc(-c2ccccn2)nnc1-c1ccccc1 1.07
CN1CCN(CC(=O)N2c3ccccc3C(C)(c3ccccc3)CC2(C)C)CC1 (stereo unspecified) 2.19
Cc1cccc(-c2noc(-c3ccc(F)cc3)n2)c1 12.8
O=C(Nc1ccc(N2CCCC2=O)cc1)c1cccc(F)c1 6.57
O=C(CSc1nc(Nc2ccccc2)nc(N2CCOCC2)n1)Nc1ccccc1Cl 0.84
Cc1ccc(-c2cnc3cc(C)nn3c2)cc1 9.08 [at 7.5 µM]
CCCc1cc(C(=O)Nc2cc(Br)ccc2O)no1 2.58
N#Cc1ncc(-c2ccc3c(c2)OCCOCCOCCOCCOCCO3)nc1C#N 6.81
CC1=C/C(=N\OS(=O)(=O)c2ccccc2)C(C)=CC1=O 0.31
Cn1c(-c2ccc(Br)o2)nc2cc(Br)ccc21 9.61
Clc1ccccc1-c1nnc(-c2cccs2)o1 9.9
O=C(Nc1nccs1)c1sc2ccccc2c1Cl 11.4 [at 15 µM]
CCCCCCOc1ccc(/C(N)=N/O)cc1 11.4
CCCCCCOc1ccc(OC(=O)c2ccncc2)cc1 5.72
N#Cc1c(NCCO)nc(NCc2ccccc2)c2c1CCN(Cc1ccccc1)C2 0.9
Cc1ccccc1NC(=O)/C=C/c1ccc([N+](=O)[O-])s1 5.73 [at 15 µM]
CCC(=O)Nc1cccc(C(=O)/C=C/c2ccccc2)c1 9 [at 15 µM]
Cc1ccc(NC(=O)/C=C/c2cccs2)c([N+](=O)[O-])c1 10.2
Cc1nn(Cc2ccccc2)c(Cl)c1/C=C/C(=O)OCC(=O)N1CCCC1=O 1.01
Cc1cccc(NC(=O)c2csnn2)n1 1.22
COc1ccc(OCCOC(=O)c2[nH]c(C)c(C(C)=O)c2C)cc1 0.69
Cc1ccc(Nc2nc(N)nc(CSc3ncccn3)n2)cc1 8.11
Cc1cc(N2CCOCC2)ccc1/C=C1/SC(=O)NC1=O 3.2
Cc1ccc(/C=N/N=C/c2ccc(C)s2)s1 16.3
CCOC(=O)c1ccc(NC(=O)N2CCc3ccccc32)cc1 9.88
CCCCNC(=O)c1cc(-c2ccc(F)cc2)on1 20.1
COc1ccc2c(=O)c(-c3ccccc3)coc2c1 9.03
CN(C)c1ccc(C(=S)NCc2ccco2)cc1 4.68
Cc1nnc(SCC(=O)Nc2nsc(-c3ccc(C(C)(C)C)cc3)n2)s1 10.8
COc1ccc(C2=NN3C(C2)c2ccccc2OC32C(=O)N(C)c3ccccc32)cc1 (stereo unspecified) 8.01
CC(=O)c1cc(N2CCOCC2)ccc1[N+](=O)[O-] 1.03
O=C(O)/C=C\C(=O)Nc1ccccc1C#Cc1ccccc1 1.8
CCc1cc(C(=O)Nc2ccc(C)cc2Br)cs1 7.97
CC(C)c1cc(C(=O)Nc2cc(Br)ccc2O)no1 2.7
CC(C)Cc1cc(C(=O)Nc2cc(Br)ccc2O)no1 2.37
Cc1ccc(C(=O)COC(=O)c2ccc(O)cc2)cc1 10.9
O=C(CC(SCc1ccco1)c1ccc(O)cc1)c1cccs1 (stereo unspecified) 11.4
O=C(CCC(=O)c1cccs1)c1cccs1 10.6
Cc1ccc(C)c(OCC(=O)O/N=C(\N)c2ccccn2)c1 5.69
CC(C)c1ccc(/C=N/NC(=O)c2c(Cl)cnn2C)cc1 9.29
CC(=O)c1sc(NC(=O)c2cccc(C)c2)nc1C 10.6
O=C(Nc1cccnc1)c1cc(-c2ccc3c(c2)OCO3)on1 12 [at 15 µM]
O=c1c2c(nc3cc(-c4ccccc4)[nH]n13)CCS2 3.49
Cc1ccc(CN2CN(S(=O)(=O)c3cccs3)c3nc4ccccc4nc32)cc1 1.19
Nc1c(C(=O)C2CC2)sc2nc3c(cc12)CCC3 10.5
CCOC(=O)c1sc2nc3c(cc2c1N)COC(C)(C)C3 11
COc1ccc(NC(=O)c2cc3ccccc3o2)cc1 11.5
O=C(Nc1ccc(Cl)cn1)c1ccc([N+](=O)[O-])o1 12.4
Cc1cccc(NC(=O)c2cc3ccccc3o2)c1 11.9
O=C(Nc1cccc(Br)c1)c1cc2ccccc2o1 10.1
COc1ccc2oc(=N)c(C(=O)Nc3ccccc3)cc2c1 12.7
CCN1C/C(=C/c2ccc(N3CCOCC3)cc2)C(=O)/C(=C/c2ccc(N3CCOCC3)cc2)C1 13 [at 15 µM]
Cc1ccc(NC(=O)/C(C#N)=C(\N)C(Cl)(Cl)Cl)nc1 5.72 [at 7.5 µM]
N/C(=N\OC(=O)COc1ccc(Cl)cc1Br)c1ccncc1 9.84
CN1CCN(CC(=O)Nc2ccccc2[N+](=O)[O-])CC1 1.19
COc1ccccc1/C=N\Nc1cn[nH]c(=O)c1Cl 1.17
